In the library only some 7.4% were active in any assay of this set; here they are far more common.
SNCA viab count: reduces viability of HEK-293 SNCA reporter cells | HEK-293-SNCA-luc viability, GF-AFC fluorescence, 24 h | Potency, µM (doses to about 57.1 µM), for inactives: at the top dose activity change, negative = cytotoxicity, hits mostly cytotoxic | 150,000 tested, 0.12% active | AID 1671193;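 note: 0% = DMSO-treated cells and -100% = medium-only wells without cells; nearly all actives have a fitted effect of over 30% in size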
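Cytotoxicity counterscreen: after 24 h compound treatment of genome-edited SNCA-luciferase HEK-293 cells, live-cell protease substrate GF-AFC read by fluorescence after 30 min; activity scaled between DMSO (0%) and medium-only (-100%), curves Hill-fitted.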
3T3 cytotox: kills NIH 3T3 cells; NIH 3T3 viability, CellTiter-Glo ATP luminescence, 48-72 h; 94,000 tested, 4.3% active; Potency, µM (series often up to 96.7 µM), without a hit: at the highest dose activity change, negative = cytotoxicity, most hits filed as inhibitors; note: nearly all actives have a fitted effect of over 55% in size
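Mouse fibroblast NIH 3T3 cells, 400 per well, received compound via pintool and were incubated for 48 or 72 hr prior to CellTiter-Glo ATP luminescence measurement.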
HEK293 tox: cytotoxic compounds in HEK 293 cells | 94,000 tested, 6.6% active | Potency, µM (series often up to 115 µM), for inactives: top-dose activity change, negative = cytotoxicity, hits mostly inhibitors | HEK 293 viability, ATP luminescence (CellTiter-Glo), 48-72 h | AID 1345083; note: nearly all actives have a fitted effect of over 60% in size
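Luminescence from cellular ATP, measured with CellTiter-Glo, indicates HEK 293 viability. Cells plated at 250 cells/well are treated with compound for 48 or 72 hr at 37 degree Celsius before reagent addition.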
NPR1 antag: antagonists of human natriuretic peptide receptor Npr1; Potency, µM (titrated, usually from 46.3 µM), without a hit: at the top dose activity change, negative = inhibition, usual class: inhibitors; P16066; AID 1347048; 76,000 tested, 1.6% active; HEK293 hNpr1 GloSensor cGMP, ANP-stimulated luminescence; calls by dose curve; note: nearly all actives have a fitted effect of over 60% in size
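Compound pre-incubated 30 min at room temperature on GloSensor-loaded HEK293 cells stably carrying hNpr1 and the pGS-40F cGMP biosensor. Stimulation uses hNppA at 0.1 nM final; luminescence is taken at baseline and 20 min post-agonist.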
SNCA expr inh: inhibitors of alpha-synuclein (SNCA) gene expression. HEK-293 SNCA-luciferase knock-in, luminescence, 24 h. Potency, µM (highest dose often 57.2 µM), without a hit: at the top dose activity change, negative = inhibition, hits mostly inhibitors. 140,000 tested, 0.17% active. AID 1671194;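 note: plate controls were DMSO cells for no effect and cell-free wells for full effect; nearly all actives have a fitted effect of over 45% in size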
FLuc inh: blocks purified firefly luciferase enzyme activity. P08659. purified P. pyralis luciferase, luminescence, biochemical. Potency, µM (series often up to 115 µM), actives largely listed as inhibitors. 76,000 tested, 2.5% active; note: nearly all actives have a fitted effect of over 65% in size
Target sequence (P08659 whole entry, looked up): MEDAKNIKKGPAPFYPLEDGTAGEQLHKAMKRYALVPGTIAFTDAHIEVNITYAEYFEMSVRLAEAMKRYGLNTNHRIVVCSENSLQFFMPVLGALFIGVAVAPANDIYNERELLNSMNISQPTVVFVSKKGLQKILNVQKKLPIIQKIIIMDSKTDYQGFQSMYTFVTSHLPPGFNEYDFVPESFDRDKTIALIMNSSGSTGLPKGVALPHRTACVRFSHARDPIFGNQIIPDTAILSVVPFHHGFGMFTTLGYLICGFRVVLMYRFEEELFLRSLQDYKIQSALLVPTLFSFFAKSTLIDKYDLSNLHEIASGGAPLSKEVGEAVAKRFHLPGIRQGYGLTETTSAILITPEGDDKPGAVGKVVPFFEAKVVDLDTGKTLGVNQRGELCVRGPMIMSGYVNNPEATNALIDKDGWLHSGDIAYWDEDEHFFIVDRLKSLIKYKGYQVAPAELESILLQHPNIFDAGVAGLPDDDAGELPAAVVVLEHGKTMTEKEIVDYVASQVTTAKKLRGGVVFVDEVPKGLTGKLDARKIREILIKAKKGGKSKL
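Cell-free enzyme assay, 10nM P. pyralis luciferase, luciferin and ATP each at 10uM. Inhibition profiled over a 6-point titration, read as luminescence.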
* = called active by the depositor; i = inactive; ? = inconclusive; · = not tested or not shown; ! = not confirmed by another sample; [ ] = remark or other dose. Unless noted, calls come from the whole dose curve; as a rule, active = well fitted curve in the direction sought with a large enough effect; inconclusive = small, poorly fitted or top-dose-only effect, or another doubt; inactive = no such curve, though single readings can be large; an effect the other way counts as inactive or inconclusive. Unless noted, % is set by controls: 0 for no effect and ±100 for the full control effect; potency is the fitted concentration of half-maximal effect.

SMILES	SNCA viab count	3T3 cytotox	HEK293 tox	NPR1 antag	SNCA expr inh	FLuc inh
CC1=C[C@@H](CN2C(=O)C(C)=C(C)C2=O)[C@H](C(C)C)C[C@H]1Cc1nc2ccccc2[nH]1	?	25.1µM*	22.4µM*	?	?	i
N#Cc1cccc(NC(=S)N[C@H]2CO[C@H]3[C@@H]2OC[C@@H]3n2nnnc2Oc2ccccc2)c1	-16.1%	?	?	-15.1%	?	i
O=C(NCC1CC1)c1cc(-c2cccc(C(F)(F)F)c2)c2cccn2n1	-20.3%	?	28.2µM*	·	?	·
COc1ccc(-c2cnc(NC(=O)Cc3ccccc3)c3c2CCO3)cn1	6.1%[87.6 µM]	?	-23.6%[172 µM]	-4.3%[70.6 µM]	82.9%[87.6 µM]	i
Cc1ccc(NC(=O)c2cc3n(n2)CC(c2ccc(Cl)cc2)OC3)cc1 (stereo unspecified)	0.7%	?	?	?	-21.3%	i
CC(=O)N1CCC(c2nnc3n2C(C(=O)NCCc2ccc(Cl)cc2)CC3)CC1 (stereo unspecified)	-7.3%[12.5 µM]	-14.0%[138 µM]	-23.9%[172 µM]	·	20.6%[87.6 µM]	·
CN(C(=O)c1cc(-c2ccccc2O)on1)c1ccccc1	-15.7%	·	·	·	85.0%	·
O=C(c1ccc(C(F)(F)F)cc1)N1CCN(C(=O)c2nc3cccnc3n(C3CCCC3)c2=O)CC1	-11.1%	?	-21.5%	·	5.3%	·
CCN(CC)CCOc1ccc(Nc2ncc3cc(-c4c(Cl)cccc4Cl)c(=O)n(C)c3n2)cc1	?	·	·	·	3.04µM*	·
C#CCNC(=O)c1nc2sccn2c1-c1cccc(OC)c1	1.4%[87.6 µM]	-20.4%[138 µM]	-18.7%[172 µM]	·	25.2%[87.6 µM]	·
O=C(c1ccncc1)N1CCc2nc3cc(-c4ccccc4Cl)[nH]n3c(=O)c2C1	-7.2%	?	-23.5%	1.2%	7.94µM*	?
O=C(NCc1ccccc1F)c1ccc2c(c1)CN(Cc1cccc(F)c1F)CCO2	-5.6%	?	?	6.5%	-16.2%	i
CN(C)c1ccc(-c2noc([C@@H]3CCCN3Cc3nc4ccccc4n3C)n2)cn1	-9.6%[87.6 µM]	?	112µM*	2.2%[70.6 µM]	5.0%[87.6 µM]	i
Cc1cc(CNC(=O)c2ccncc2)c2[nH]c(-c3ccccc3)c(C)c2c1	-7.9%	31.6µM*	14.1µM*	11.2µM*	36.2%	?
O=C(NCc1cccc(C(F)(F)F)c1)C1CCCN(Cc2cccc(-c3ccc(F)cc3F)c2)C1 (stereo unspecified)	-12.0%	?	35.5µM*	·	?	·
CCCc1nnc(C[C@@H]2C[C@@H](C(C)C)[C@H](CN3CCC(O)CC3)C=C2C)o1	-10.2%[87.6 µM]	-1.4%[174 µM]	3.9%[172 µM]	2.7%[70.6 µM]	7.0%[87.6 µM]	i
CC(C)CNC(=O)Cc1c[nH]c2ncc(-c3cnn(C)c3)cc12	-2.1%[87.6 µM]	44.7µM*	-22.3%[172 µM]	5.2%[70.6 µM]	4.8%[87.6 µM]	i
O=S(=O)(Nc1cccc(-c2ccc(N3CCCCC3)nn2)c1)c1ccc(F)cc1F	-14.5%	·	·	·	46.9%	·
CCN1c2cc(C(=O)Nc3cccc(Cl)c3)ccc2C(=O)N2CCCCCC21 (stereo unspecified)	10.4%[12.5 µM]	39.8µM*	?	-1.6%	-14.3%	i
O=C(NCC1CC1)c1ccc2nnc(Cc3ccco3)n2c1	-10.5%[87.6 µM]	-31.7%[138 µM]	4.7%[172 µM]	·	15.9%[87.6 µM]	·
COc1ccccc1-c1cccc(C(=O)N2CCN(C(=O)c3ccccc3)CC2)c1	2.0%[12.5 µM]	-32.3%	?	·	-18.0%	·
CC1(C(=O)NCc2ccccc2)CN(Cc2ccccc2)Cc2ccc(N3CCOCC3)nc21 (stereo unspecified)	-26.4%	?	50.1µM*	-19.1%	-19.7%	i
COCCNC(=O)c1ccc(-c2ccc(N3CCCCCC3)nc2)cc1	-10.0%	?	?	-3.3%	183.2%	?
COCC1CN(C2CCC2)CC12CCN(C(=O)Cc1cccc(F)c1)CC2 (stereo unspecified)	-11.1%	?	50.1µM*	-17.9%	2.2%	i
CCNC(=O)N[C@@H]1C=C[C@@H](c2c(C)nn(-c3ccc(C(C)(C)C)cc3)c2C)C1	?	?	35.5µM*	31.6µM*	-7.1%[87.6 µM]	?
SMILES	SNCA viab count	3T3 cytotox	HEK293 tox	NPR1 antag	SNCA expr inh	FLuc inh
O=C1CCN(CC(O)Cc2ccccc2)c2ccccc2CCN1Cc1ccccc1 (stereo unspecified)	-26.2%[23.9 µM]	?	?	·	-5.9%[25.6 µM]	·
CN1CCN(c2ccc(-c3noc([C@@H]4CCCN4Cc4ccccc4)n3)cn2)CC1	23.4%[87.6 µM]	100µM*	70.8µM*	1.6%[70.6 µM]	-12.8%[87.6 µM]	i
C=CC(=O)Nc1cccc(Nc2nc(Nc3ccc(NC4CN(CCF)C4)cc3OC)ncc2C(F)(F)F)c1	4.74µM*	·	·	·	·	·
Cc1nc(N2CCC(C(=O)NCc3ccccc3Cl)CC2)cc(C(F)(F)F)n1	1.5%	?	?	?	-25.6%	i
Cn1ccnc1CN1C(=O)CO[C@H]2CN(CCCc3ccccc3)C[C@H]21	-7.7%[87.6 µM]	112µM*	?	-24.9%[70.6 µM]	-19.3%[87.6 µM]	i
O=C(NCCN1CCOCC1)C1CCCCc2nnc(-c3ccccc3)n21 (stereo unspecified)	1.0%	-14.7%	-1.5%	·	9.8%	·
COc1ccccc1-c1cccc(CN2CCC(N[S+](=O)([O-])c3ccc(C)cc3)CC2)c1	-0.2%	?	35.5µM*	·	-25.9%	·
COc1ccc2ccc(OCc3nc(C(=O)NCc4cnc(C)cn4)co3)cc2c1	0.2%	?	?	-21.8%	-19.2%	i
O=C(NCc1ccc(F)cc1)C1CCN(Cc2ccccc2-c2ccccc2F)CC1	·	31.6µM*	31.6µM*	·	·	·
O=C(CCc1ccccc1)N1CCc2c([nH]c3ccccc23)C1c1ccc(F)cc1 (stereo unspecified)	2.4%	·	·	·	-19.7%	·
COC(=O)[C@@H]1Cc2c([nH]c3ccccc23)[C@H]2C[C@@H](N3CCOCC3)C[C@@H](c3ccccc3)N21	3.7%	?	?	-8.7%	-1.8%	i
O=C(NCC1CC1)C1CCN(Cc2ccccc2-c2ccccc2F)CC1	5.9%	-26.2%	?	·	-7.7%	·
COc1cccc(CNC(=O)c2noc(-c3ccc(C)cc3)n2)c1	1.7%	-21.5%	-11.7%	-1.7%	82.0%	28.2µM*
O=C(NC1CCCC1)N1c2ccccc2CC1c1nc(C2CC2)no1 (stereo unspecified)	-2.2%	?	?	?	101.4%	20µM*
Cc1c(CN2CCN(c3ncc(F)cn3)CC2)[nH]c2ccc(F)cc12	?	?	?	-1.3%	?	i
Cc1ccc(C2Cn3nnc(C(=O)N4CCC(C(=O)NCC(C)c5ccccc5)CC4)c3CO2)cc1 (stereo unspecified)	-7.4%	i	-0.6%	-0.7%	67.6%	31.6µM*

Screens from PubChem.
